Screening results deposited in PubChem BioAssay by several laboratories.
Hits are enriched below; roughly 3.3% of the tested compounds scored in any of these assays.
Smad3 FoxH1 inh: blocks human Smad3 binding to FoxH1 peptide. TR-FRET Smad3/Dy647-FoxH1 peptide binding, europium anti-His. inhibition, % at 25 µM. actives 0.29% (n = 88,000);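 active means compounds that reduce the energy-transfer binding signal between the protein and its labelled peptide by more than half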;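 further: 0% = Smad3 plus labelled peptide maximal FRET and 100% = peptide-only background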
PLK1 PBD inh: inhibitors of human Plk1 polo box domain binding. Plk1 PBD phosphopeptide binding, fluorescence polarization. inhibition, %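 (tested at about 20 µM)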. AID 693. actives 0.13% (n = 97,000). P53350; in the data active means inhibition above about 34%, passing the limit was not always enough
PLK1 inh: blocks human PLK1 kinase activity; P53350; recombinant PLK1 kinase, TR-FRET peptide phosphorylation; inhibition, % at 10 µM; actives 0.53% (n = 97,000);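 active means inhibition of 50% or more in the single-concentration screen; inactive means inhibition below 50%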;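 further: 0% = DMSO max control and 100% = H-89 dihydrochloride min control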
ERb coact inh: blocks coactivator binding to human estrogen receptor beta; Q92731; TR-FRET ER-beta LBD / SRC1-Cy5 peptide binding; receptor agonist-loaded with 1 µM estradiol; inhibition, % at 25.6 µM; actives 1.3% (n = 86,000); AID 633;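 active means compounds whose percent inhibition of the receptor-coactivator binding signal exceeds about 50% in the single-dose screen, limit read from the data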;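 further: 0% = receptor plus peptide wells without compound and 100% = peptide-only wells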
ERa SRC1 inh: ER-alpha (human) coactivator binding inhibition; TR-FRET ER-alpha LBD / SRC-1 peptide, estradiol-bound; inhibition, % at 25.6 µM; actives 1.7% (n = 86,000); in the data active means inhibition above about 50%;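 further: 0% = receptor plus peptide control and 100% = peptide only without receptor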
Target sequence (P03372 whole entry, looked up, the tested form may be a part): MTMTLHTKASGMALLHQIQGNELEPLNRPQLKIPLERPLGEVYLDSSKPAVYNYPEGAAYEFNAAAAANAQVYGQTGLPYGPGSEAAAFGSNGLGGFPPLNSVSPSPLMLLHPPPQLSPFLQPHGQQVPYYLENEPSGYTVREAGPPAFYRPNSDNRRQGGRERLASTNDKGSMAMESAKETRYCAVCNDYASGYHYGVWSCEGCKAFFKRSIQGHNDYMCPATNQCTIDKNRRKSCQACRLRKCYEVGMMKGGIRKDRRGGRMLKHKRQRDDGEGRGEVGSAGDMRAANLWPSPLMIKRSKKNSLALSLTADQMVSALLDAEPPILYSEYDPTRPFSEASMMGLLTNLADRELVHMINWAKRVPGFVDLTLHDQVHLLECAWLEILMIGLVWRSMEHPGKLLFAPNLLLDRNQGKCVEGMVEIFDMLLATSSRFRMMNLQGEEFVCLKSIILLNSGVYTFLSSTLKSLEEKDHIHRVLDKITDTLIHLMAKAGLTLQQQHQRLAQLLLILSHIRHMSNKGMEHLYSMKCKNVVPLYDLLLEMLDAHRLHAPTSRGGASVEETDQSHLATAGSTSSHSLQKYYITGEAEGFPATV
ERa SRC1 pot: enhances coactivator binding to human estrogen receptor alpha. TR-FRET ERalpha-LBD/SRC-Cy5 coactivator binding, 2 h; 100 = basal binding, no effect. actives 1.3% (n = 86,000). coactivator binding (% of control), % at 25.6 µM. P03372; in the data active means activity above about 200%;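 further: binding measured in presence of low estradiol as agonist stimulus; 0% = peptide alone without receptor and 100% = receptor with peptide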
Numbers without * were called inactive; / = no result shown; [ ] = another dose, or the depositor's remark.

SMILES	Smad3 FoxH1 inh	PLK1 PBD inh	PLK1 inh	ERb coact inh	ERa SRC1 inh	ERa SRC1 pot
COc1ccc(NC(=O)c2cc(Cl)ccc2NC(=O)c2ccco2)c(OC)c1	4	8	-42	10	16	217*[fluorescence artefact?]
CN1CCN(Cc2c(O)ccc3occ(C(=O)c4ccccc4)c23)CC1	13	1	-5	-3	-4	110
CCN1C(=O)c2cccc3c(S(=O)(=O)NCCc4c[nH]c5ccccc45)ccc1c23	/	13	-19	/	/	/
CSCC[C@H](NC(=O)C1CCN(S(=O)(=O)c2ccc(C)cc2)CC1)C(=O)NCc1ccco1	10	2	-6	21	16	95
O=C(CCCCCn1c(=S)[nH]c2ccc(Br)cc2c1=O)NCC1CCCO1 (stereo not given)	14	12	-65	30	52*[fluorescence artefact?]	116
Cc1ccc(CSC(N)=Nc2ccccc2)cc1C	21	/	/	/	/	/
Cc1c2ccccc2c(CSC(=N)N)c2ccccc12	39	/	/	/	/	/
COc1ccccc1N1CCN(C(=O)CSc2ncccc2-c2nc3ccccc3[nH]2)CC1	2	14	-11	13	-2	82
CS(=O)(=O)Nc1ccc(N2CCCCC2)c(Cl)c1	17	7	-9	5	-2	91
Cc1ccc(-c2nc(CS(=O)CC(=O)NCCC(C)C)c(C)o2)cc1 (stereo not given)	3	9	67*	-15	-11	131
Cc1ccc(S(=O)(=O)Nc2ccccc2C=O)cc1	-8	/	/	/	/	/
O=C(CSc1ncccc1-c1nc2ccccc2[nH]1)N1CCN(c2ccccc2F)CC1	0	-1	-13	4	-9	223*
CNc1ccc(Br)cc(C(=O)/C=C/c2cc(OC)ccc2OC)c1=O	2	24	22	65*[fluorescence artefact?]	71*[fluorescence artefact?]	56
Oc1c(Cl)cc(Cl)cc1Sc1cc(Cl)cc(Cl)c1O	-4	/	/	93*	97*	10
Clc1cccc(-c2ccc(/C=N/n3cnnc3)o2)c1Cl	0	-19	-8	31	51*[fluorescence artefact?]	118
CCCc1nc2sc3c(SCC(=O)NCc4ccco4)ncnc3c2c2c1CCC2	8	/	/	48	44	255*[fluorescence artefact?]
c1c[nH]c(CN2CCOCC2)n1	-13	/	/	/	/	/
Cc1cc(=O)[nH]c2cc3oc4ccccc4c3cc12	-13	/	/	/	/	/
CCOC(=O)CNC(=O)CSc1ncnc2c1cnn2-c1ccc(Cl)cc1	-43	4	-7	-8	-17	206*
O=C(Nc1ccncc1)c1cn(-c2ccccc2)nc1-c1cccs1	4	6	-1	1	18	229*[fluorescence artefact?]
Cc1ccc(C2CC(=O)N(c3ccc(F)cc3)C3=C2C(=O)CCC3)cc1 (stereo not given)	2	14	-12	-2	-2	105
O=C(CSc1nnnn1-c1ccccc1F)Nc1nc2ccccc2s1	/	8	-8	/	/	/
COC(=O)c1sccc1NC(=O)c1sccc1C	-6	-22	-2	5	-1	153
COc1ccc(-c2nc(-c3ccc(NC(=O)c4ccc(Br)o4)cc3)no2)cc1OC	5	-13	-8	2	22	151
Cn1cnnc1SCC(=O)Nc1sc2c(c1C(N)=O)CCC2	-4	-18	-4	93*[fluorescence artefact?]	94*[fluorescence artefact?]	13
SMILES	Smad3 FoxH1 inh	PLK1 PBD inh	PLK1 inh	ERb coact inh	ERa SRC1 inh	ERa SRC1 pot
ON=Cc1cccn1-c1ccccc1	2	-11	1	1	2	118
Cc1cc(NC(=O)c2c(F)cccc2Cl)n(-c2nc3ccccc3[nH]2)n1	-7	5	3	52*	2	105
COc1ccc(CC(=O)Nc2cc(C)c3c(=O)oc4ccccc4c3n2)cc1	-4	/	/	53*[fluorescence artefact?]	38	243*
CC(C)(C)OC(=O)[C@H]([C@@H]1N[C@@H](C(=O)O)C(C)(C)S1)N1C(=O)c2ccccc2C1=O	-7	/	/	/	/	/
Cc1ccccc1C(=O)N1CCCN(C(=O)c2ccccc2C)CC1	12	6	-6	-2	-10	113
COCCOC(=O)c1c(C)oc2ccc(NS(=O)(=O)c3ccc(C(=O)O)cc3)cc12	-2	/	/	54*[fluorescence artefact?]	39	49
CCC(CC)C(=O)Nc1cc(C)c2c(=O)oc3ccccc3c2n1	4	-8	-19	8	7	98
CCC(=O)Nc1cccc(NC(C)=O)c1	13	5	-4	78*	84*[fluorescence artefact?]	27
O=c1nc(-c2ccccc2)c2ccccc2[nH]1	-7	7	60*	7	6	81
CCN(CC)c1ccc(/C=c2/sc3nnc(-c4ccccc4C)n3c2=O)cc1	12	-185	-36	28	41	413*[fluorescence artefact?]
O=C(C1=COCCO1)N1CCN(S(=O)(=O)c2cccc(Cl)c2Cl)CC1	-14	-1	0	60*[fluorescence artefact?]	-9	107
COc1cccc(-c2nnc(SCC(N)=O)n2-c2ccc(Cl)cc2)c1	-5	-5	-1	-5	-1	90
O=C(Cn1nnc(-c2ccc(N3CCOCC3)cc2)n1)OC1CCCCC1	-12	-10	-6	-3	2	208*
O=c1nc2s/c(=C\c3ccco3)c(=O)n2nc1Cc1ccc(F)cc1	16	31	-19	88*	96*[fluorescence artefact?]	4
Cc1c(Cl)cccc1NC(=O)CC1SCCNC1=O (stereo not given)	-5	/	/	54*	-7	126
CCCCCCCOc1ccc(OC(=O)c2cccnc2)cc1	5	13	4	-15	-2	99
C=CCn1c(COc2ccccc2F)nnc1SCC(=O)NC(=O)NCc1ccco1	-2	/	/	54*	67*[fluorescence artefact?]	98
Cn1nc(CC(=O)Nc2ccc(N3CCN(C(=O)OC(C)(C)C)CC3)cc2)c2ccccc2c1=O	0	/	/	39	72*[fluorescence artefact?]	68
COc1ccc(N2CSC3=C(C#N)C(c4cc(OC)ccc4OC)CC(=O)N3C2)c(OC)c1 (stereo not given)	34	-20	-14	15	-9	84
Cc1cc(NC(=O)c2cn(C3CCCCC3)c(=O)c3c2c2ccccc2n3C)no1	-7	13	-25	21	5	200*[fluorescence artefact?]
CC(C)(C)OC(=O)CN1C(=O)C(Sc2n[nH]c(-c3ccccc3)n2)CCc2ccccc21 (stereo not given)	/	19	-7	/	/	/
CC(=O)c1cccc(NC(=O)CSc2nnc(-c3ccc(S(=O)(=O)N4CCCC4)cc3)o2)c1	-19	1	-14	-8	-21	261*
O=C(O)c1nnsc1COCc1ccccc1	-5	/	/	/	/	/
COc1cccc(NC(=O)COC(=O)c2ccc(S(=O)(=O)NCc3ccco3)cc2)c1	/	-14	-10	/	/	/
O=C(Nc1ccc2nn(-c3ccccc3)nc2c1)c1ccc2c(c1)OCCO2	-1	12	-16	20	27	98
COc1ccccc1CN1C(=O)c2ccncc2C1=O	6	-4	-3	71*[fluorescence artefact?]	-19	98
CC(=O)n1c(COS(C)(=O)=O)nc2ccccc21	12	/	/	/	/	/
Cc1ccc(S(=O)(=O)Cc2ccc(C(=O)NCc3ccc4c(c3)OCO4)o2)cc1	-3	-1	-15	43	51*	62
O=c1cc(N=Nc2ccc(O)cc2)[nH]c(=O)[nH]1	6	/	/	/	/	/
